Assay results from PubChem BioAssay AID1159580 (chemical genetic matrix, 2015).
Values joined by “and” are separate entries in the source; they are usually repeats but may differ in a detail not shown here. Identical values can stand only once. The whole screen tested about 5,500 compounds, of which about 2,000 (36%) were called active. Roughly 18% stayed inconclusive and do not appear here. Rule as the data show it: active = normalized growth mostly below about 0.91 (no sharp cut-off); inconclusive = no clear call, values can overlap the other calls; inactive = mostly above about 0.92. The list shows a part of the results.

Assay: chemical genetic growth profiling, strain panel (AID 1159580);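 also: tested at 20 µM; growth read once vehicle control cultures reached saturation at 30 °C; 1 = growth at the plate median or of vehicle wells; lower values mean less growth of the strain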
Details: S. cerevisiae deletion strains, growth OD

Measured: normalized growth

CN1C(C(=O)Nc2ccccn2)=C(O)c2ccccc2S1(=O)=O
inactive: locus YAL013W, strain DEP1, active compounds read low 0.977 and 0.995 | locus YAL021C, strain ccr4, active compounds read low 0.977 | locus YAL026C, strain drs2, active compounds read low 0.964 | locus YAL030W, strain snc1, active compounds read low 0.944 | locus YAL040C, strain CLN3, active compounds read low 1 | locus YBL061C, strain skt5, active compounds read low 0.966 | locus YBR009C, strain hhf1, active compounds read low 0.932 | locus YBR021W, strain FUR4, active compounds read low 0.994 | locus YBR023C, strain chs3, active compounds read low 0.982 | locus YBR171W, strain sec66, active compounds read low 0.922 | locus YBR229C, strain ROT2, active compounds read low 0.965 | locus YBR231C, strain swc5, active compounds read low 0.953 | locus YBR279W, strain paf1, active compounds read low 0.979 | locus YCL011C, strain gbp2, active compounds read low 0.956 | locus YCL016C, strain dcc1, active compounds read low 0.969 | locus YCL029C, strain bik1, active compounds read low 0.955 | locus YCL061C, strain MRC1 (second series), active compounds read low 0.997 | locus YCL069W, strain vba3, active compounds read low 0.961 | locus YCR088W, strain abp1, active compounds read low 0.968 | locus YDL005C, strain med2, active compounds read low 0.964 | locus YDL035C, strain GPR1, active compounds read low 1.01 | locus YDL040C, strain nat1, active compounds read low 0.966 | locus YDL074C, strain BRE1, active compounds read low 0.992 | locus YDL101C, strain DUN1, active compounds read low 0.997 | locus YDL134C, strain PPH21, active compounds read low 0.98 | locus YDL185W, strain tfp1, active compounds read low 0.922 | locus YDL192W, strain arf1, active compounds read low 0.966 | locus YDR001C, strain nth1, active compounds read low 0.956 | locus YDR069C, strain doa4, active compounds read low 0.984 | locus YDR101C, strain arx1, active compounds read low 0.966 | locus YDR137W, strain rgp1, active compounds read low 0.918 | locus YDR150W, strain NUM1, active compounds read low 0.971 | locus YDR159W, strain sac3, active compounds read low 0.966 | locus YDR162C, strain NBP2, active compounds read low 0.991 | locus YDR195W, strain ref2 0.962 | locus YDR297W, strain sur2, active compounds read low 0.945 | locus YDR318W, strain mcm21, active compounds read low 0.944 | locus YDR334W, strain swr1, active compounds read low 0.974 | locus YDR335W, strain msn5, active compounds read low 0.97 | locus YDR363W, strain ESC2, active compounds read low 1.02 | locus YDR388W, active compounds read low 0.953 | locus YDR502C, strain sam2, active compounds read low 0.957 | locus YEL003W, strain gim4, active compounds read low 0.946 | locus YEL037C, strain rad23, active compounds read low 0.976 | locus YEL061C, strain CIN8 (second series), active compounds read low 0.978 | locus YEL061C, strain CIN8, active compounds read low 0.977 | locus YER002W, strain NOP16, active compounds read low 0.979 | locus YER015W, strain faa2, active compounds read low 0.961 | locus YER016W, strain bim1, active compounds read low 0.976 | locus YER110C, active compounds read low 0.97 | locus YER111C, strain swi4, active compounds read low 0.958 | locus YER155C, strain BEM2 (second series), active compounds read low 0.882 | locus YER155C, strain BEM2, active compounds read low 0.962 | locus YER167W, strain BCK2, active compounds read low 0.968 | locus YFR010W, strain ubp6, active compounds read low 0.971 | locus YGL078C, strain dbp3, active compounds read low 0.959 | locus YGL086W, strain mad1, active compounds read low 0.95 | locus YGL167C, strain pmr1, active compounds read low 0.937 | locus YGL173C, strain kem1, active compounds read low 0.957 | locus YGL227W, strain vid30, active compounds read low 0.964 | locus YGL240W, strain doc1, active compounds read low 0.949 | locus YGL248W, strain PDE1, active compounds read low 0.984 | locus YGL253W, strain hxk2, active compounds read low 0.961 | locus YGR078C, strain PAC10, active compounds read low 0.975 | locus YGR135W, strain pre9, active compounds read low 0.958 | locus YGR229C, strain SMI1, active compounds read low 0.98 and 1.02 | locus YGR252W, strain gcn5, active compounds read low 0.99 | locus YHR013C, strain ard1, active compounds read low 0.91 | locus YHR027C, strain rpn1, active compounds read low 0.982 | locus YHR030C, strain SLT2, active compounds read low 0.972 and 0.968 | locus YHR079C, strain IRE1 (second series), active compounds read low 0.96 | locus YHR079C, strain IRE1, active compounds read low 0.947 | locus YHR094C, strain hxt1, active compounds read low 0.956 | locus YHR129C, strain ARP1, active compounds read low 0.97 | locus YHR142W, strain chs7, active compounds read low 0.951 | locus YHR200W, strain rpn10, active compounds read low 0.972 | locus YIL066C, strain RNR3, active compounds read low 0.99 | locus YIL073C, strain SPO22, active compounds read low 0.985 | locus YIL125W, strain kgd1, active compounds read low 0.946 | locus YIR030C, strain dcg1, active compounds read low 0.959 | locus YJL092W, strain hpr5, active compounds read low 0.962 | locus YJL095W, strain BCK1 (second series), active compounds read low 0.951 | locus YJL095W, strain BCK1, active compounds read low 0.971 and 0.957 | locus YJL115W, strain asf1, active compounds read low 0.985 | locus YJL134W, strain LCB3, active compounds read low 0.967 | locus YJL154C, strain vps35, active compounds read low 0.962 | locus YJL164C, strain tpk1, active compounds read low 0.951 | locus YJL168C, strain set2, active compounds read low 0.938 | locus YJL187C, strain SWE1 (second series), active compounds read low 0.999 | locus YJR043C, strain POL32, active compounds read low 0.995 | locus YJR066W, strain TOR1, active compounds read low 0.918 | locus YJR075W, strain HOC1, active compounds read low 0.991 and 1
active: locus YDR392W, strain spt3, active compounds read low 0.539 | locus YJL129C, strain trk1, active compounds read low 0.679 | locus YJL166W, strain qcr8, active compounds read low 0.898
